# Laboratory results taken from PubChem BioAssay (Tox21).
# Records with an inconclusive call do not appear. Where a call stands in place of a potency, no number is given. Activity calls are given as the source filed them. Calls come from the whole dose curve; as a rule, active = well fitted cell-killing curve with a large enough effect in the repeat runs; inconclusive = weak or mixed curves; inactive = flat fitted curve, though single readings scatter.
# Assay: qHTS assay to identify small molecule antagonists of the estrogen related receptor (ERR) signaling pathway from Tox21 library - cell viability counter screen (AID 1224834); note: nearly all actives have a fitted effect of over 30% in size
# Settings: ERR reporter cells viability, CellTiter-Fluor, 17.5 h; series mostly up to 92.4 µM
# Excerpt: National Center for Advancing Translational Sciences [NCATS]
# NIH Chemical Genomics Center [NCGC]
# U.S. Environmental Protection Agency [EPA]
# National Institutes of Environmental Health Sciences [NIEHS]
# National Toxicology Program [NTP]
# U.S. Food and Drug Administration [FDA]
# Estrogen related receptors (ERRs), the first orphan nuclear receptors discovered, play an important role in the control of cellular energy metabolism. ERRs are required for high-energy production in response to the environmental challenges. ERR-alpha was also identified as an adverse marker for breast cancer progression; ERR-alpha-positive tumors have a poor prognosis. To screen and to identify environmental compounds that perturb the ERR signaling pathways could provide valuable information for potential therapeutic or preventive measures in the treatment of metabolic disease. To differentiate true ERR antagonists or agonist from cytotoxic substances, the assay is multiplexed with cell viability assay.
# Tox21 Assay Protocol Summary:
# The ERR cells were dispensed at 2,000 cells/5 ul/well in 1536-well white plates using a Multidrop dispenser. After the assay plates were incubated at a 37 C/5% CO2 incubator for 6 hours, 23 nL of compounds dissolved in DMSO, positive and negative controls or DMSO only was transferred to the assay plate by a pin tool. The plates were incubated at 37 C for 17.5 hours. 1 ul/well of CellTiter-Fluor reagent was added into the assay plates using a Flying Reagent Dispenser. After 30-minute incubation at 37 C/5% CO2, the fluorescence intensity in the plates was measured using a ViewLux plate reader.
# Potency is the fitted concentration of half-maximal effect.
Structure (SMILES),Potency,"viability change, negative = cytotoxic"
O=C(/C=C/c1ccccc1)NCCO,inactive,
C=CCOCC(CO)(COCC=C)COCC=C,inactive,
Cc1cc(C)cc([N+](=O)[O-])c1,inactive,
Cc1nc2ccccc2c(=O)o1,inactive,
CCCCC(CC)C(=O)OC(C)C (stereo not given),inactive,
Cc1ccc(C(=O)C(=O)O)cc1C,inactive,
COc1ccc(N=Nc2cc(C)c(N=Nc3ccc(S(=O)(=O)O)cc3)cc2OC)cc1,19.3 µM (active),
OC[C@@H](O)[C@H](O)[C@@H](O)[C@@H](O)CO,inactive,
C[N+](C)(C)CC(O)CCl (stereo not given),inactive,
Nc1cc(C(=O)O)ccc1Cl,inactive,
COC(/C=C(\C)CCC=C(C)C)OC,inactive,
CCN(CC)C(=O)C1CN2CCc3cc(OC)c(OC)cc3C2CC1OC(C)=O (stereo not given),inactive,
CCS(=O)(=O)CCn1c([N+](=O)[O-])cnc1C,inactive,
CC(=O)OC(C)(C)Cc1ccccc1,inactive,
O=C(O)Cc1cccc(-c2cc(CCCCCCc3ccc(O[C@H]4O[C@H](CO)[C@@H](O)[C@H](O)[C@@H]4O)c(-c4cccc(CC(=O)O)c4)c3)ccc2O[C@H]2O[C@H](CO)[C@@H](O)[C@H](O)[C@@H]2O)c1,,-1.71% [at 0.349 µM] (inactive)
C=COCCOCCOC=C,inactive,
CC1=NN(c2ccc(S(=O)(=O)O)cc2)C(=O)C1N=Nc1ccccc1 (stereo not given),54.5 µM (active),
CC(C)(c1ccc(Oc2ccc3c(c2)C(=O)OC3=O)cc1)c1ccc(Oc2ccc3c(c2)C(=O)OC3=O)cc1,inactive,
CCCCCCCCCCCCC1CO1 (stereo not given),inactive,
CC(C)=CC(C)(C)C,inactive,

Structure (SMILES),Potency,"viability change, negative = cytotoxic"
CO[Si](CCCS)(OC)OC,inactive,
CCN(CCO)c1cccc(C)c1,inactive,
CC(C)COC(=O)CCCCC(=O)OCC(C)C,inactive,
CCC(C)(C)C1CCC(=O)CC1,inactive,
Nc1nc(=O)n([C@@H]2O[C@H](CO)[C@@H](O)[C@@H]2F)cc1I,inactive,
O=C(O)c1ccc(OCCN2CCCCC2)cc1,inactive,
OCCCCCCCl,inactive,
F[Si-2](F)(F)(F)(F)F,inactive,
CN=C(NC#N)NCCSCc1csc(N=C(N)N)n1,inactive,
CCCCCCCCCOCC1CO1 (stereo not given),inactive,
CC1=CC[C@H](CC=O)C1(C)C,inactive,
COc1ccc(NS(=O)(=O)c2ccc(N)cc2)nn1,inactive,
OC(CCN1CCCCC1)(c1ccccc1)c1ccccc1,inactive,
CCN1CN(CC)CN(CC)C1,inactive,
C/C=C(\C)C(=O)OCC/C=C\CC,inactive,
CC(C)COC(=O)COc1ccc(Cl)cc1Cl,inactive,
Nc1ccc(S(=O)(=O)Nc2ccccn2)cc1,inactive,
O=C(O)c1ccccc1C(=O)Nc1ccc(S(=O)(=O)Nc2nccs2)cc1,inactive,
CN(C)CCOCCN(C)CCO,inactive,
C[Si]1(C)N[Si](C)(C)N[Si](C)(C)N1,inactive,
